# From PubChem BioAssay (NCI)
# This is part of a sample that, as a whole, favours compounds with a hit. Of some 83,000 tested, about 20% had one in any assay.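 A percent growth of 40 corresponds to 60% growth inhibition; 0 means no net growth; -100 means all cells died. Active threshold: below 10.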 Unmarked numbers belong to inactive results. Active and inactive are the calls of the source.
# Key:
# Assay in all cases: NCI-60 one-dose screen, 48 h (100 = growth as untreated, 0 = no growth, -100 = all killed)
# HCT-15 colon = details: 10 µM unless noted
# HT29 colon = details: 10 µM unless noted
# U251 CNS = details: 10 µM unless noted
# PC-3 prostate = details: 10 µM unless noted
# SK-MEL-5 melanoma = details: 10 µM unless noted
# UACC-62 melanoma = details: 10 µM unless noted
# LOX IMVI melanoma = details: 10 µM
# SK-MEL-28 melanoma = details: 10 µM unless noted
# SNB-19 CNS = details: 10 µM unless noted
# SNB-75 CNS = details: 10 µM unless noted
Compound,growth (HCT-15 colon),growth (HT29 colon),growth (U251 CNS),growth (PC-3 prostate),growth (SK-MEL-5 melanoma),growth (UACC-62 melanoma),growth (LOX IMVI melanoma),growth (SK-MEL-28 melanoma),growth (SNB-19 CNS),growth (SNB-75 CNS)
COc1ccc(-c2nc3cc(C)ccc3n2CC(=O)N=Nc2c(O)[nH]c3ccc(Br)cc23)cc1,-66.1% (active),-67.4% (active),-63.1% (active),13.9%,-45.6% (active),-42.8% (active),-81.9% (active),-53.8% (active),–,–
Cn1cc(NC(=O)c2cc(NC(=O)c3ccc(C#Cc4ccccc4)cc3)cn2C)cc1C(=O)NCCCN1CCOCC1,-59.4% (active),-71.2% (active),-70.1% (active),–,-92% (active),-90.9% (active),-100% (active),-91.8% (active),73.3%,–
Cc1ccc([C@H]2C(C(=O)c3ccc(Cl)cc3)C3(N[C@@H]2c2ccccc2)C(=O)Nc2ccc(Cl)cc23)cc1 (some centres not stated),47.1%,3.1% (active),47.9%,14%,77.9%,33.8%,39.8%,69.4%,–,–
CC(C)c1sc(NC(=O)c2cc(NC(=O)c3cc(NC(=O)c4nccn4C)cn3C)cn2C)nc1C(=O)NCCCN(C)C,104%,90.7%,–,46%,73.5%,66.3%,29.8%,99%,48.1%,–
Cc1sc2c(c1C)C(c1ccc(Cl)cc1)=N[C@@H](CC(=O)NCCCCCNC(=O)COc1ccc(C3CCC(=O)NC3=O)cc1)c1nnc(C)n1-2 (some centres not stated),33%,13%,45.2%,–,-13.4% (active),3.07% (active),11.3%,48.3%,23.8%,–
Cc1nc(Nc2ncc(C(=O)Nc3c(C)cccc3Cl)s2)cc(N2CCN(CCCNC(=O)COc3ccc(C4CCC(=O)NC4=O)cc3)CC2)n1 (configuration not stated),68.3%,-13.6% (active),62.6%,–,73.7%,55.4%,-96.6% (active),89.4%,47.9%,–
O=C1/C(=C/C2=Cc3ccccc3OC2)SC(=S)N1c1ccccc1F,107%,110%,–,95.7%,105%,88.4%,101%,105%,98.2%,–
NS(=O)(=O)c1ccc(CCNC(=O)CSc2ccc(-c3ccc(Br)cc3)nn2)cc1,97.4%,82.6%,76%,74%,28.4%,66.8%,59.8%,78.1%,–,–
COc1cc2nc(SCc3ccccc3)n(-c3ccc(Cl)cc3)c(=O)c2cc1OC,–,45.4%,-73.1% (active),1.2% (active),82.9%,29.3%,-100% (active),21.6%,-30% (active),-49.5% (active)
CCCSc1nc(Nc2ccc(S(N)(=O)=O)cc2)c(C#N)c(-c2cc(OC)c(OC)c(OC)c2)n1,15.3%,16.6%,27.4%,12.6%,6.41% (active),21%,5.09% (active),35.8%,–,–
CCCCSc1nc(Nc2ccc(S(N)(=O)=O)cc2)c(C#N)c(-c2cc(OC)c(OC)c(OC)c2)n1,25.7%,42%,43.3%,–,20.5%,21.9%,7.76% (active),35.1%,54.5%,–
Clc1cccc(N/N=C/c2c[nH]c3ccc(Br)cc23)n1,22.3%,23.6%,17.1%,7.77% (active),40.3%,1.6% (active),-60.9% (active),49.1%,–,–
CC1(C)CC[C@]2(C(=O)Nc3ccccc3)CC[C@]3(C)C(=CCC4[C@@]5(C)C[C@@H](O)[C@H](O)[C@@](C)(CO)C5CC[C@]43C)C2C1 (some centres not stated),–,22.1%,51.1%,20.4%,20.2%,57.5%,53.1%,70.6%,–,85.5%
CCOC(=O)C1=C(N)N(c2ccccc2)C2=C(C(=O)CC(C)(C)C2)C1c1ccccc1Cl (configuration not stated),–,55%,79.3%,29.6%,60.5%,44%,85.4%,81.4%,70.5%,–
CC(=O)Nc1cccc(Nc2nc(NCc3ccccc3)c3ccccc3n2)c1,–,-86.5% (active),-76.4% (active),-73.2% (active),-98.2% (active),-97.8% (active),–,-95.9% (active),-98.3% (active),-93.8% (active)
COc1cc2c3c(n(CCCN4CCC[C@@H]4CO)c(=O)c2cc1OC)-c1cc2c(cc1C3=O)OCO2,–,-95.2% (active),-95.1% (active),-17.8% (active),-90.8% (active),11.7%,-98.7% (active),-92.1% (active),-90.1% (active),-83.4% (active)
C=C1CCC2C3(C)COC(c4ccccc4)OC3CCC2(C)C1CC(NCc1ccccc1)C1=CCOC1=O (configuration not stated),–,73.5%,77.3%,31.6%,69.9%,70.1%,74.3%,94.2%,73.6%,–
Cn1cc(-c2nc(N)nnc2-c2c[nH]c3ccc(F)cc23)c2cccnc21,–,44.5%,35.7%,51.2%,35.3%,29.8%,–,75.1%,39%,7.07% (active)
O=c1[nH]n(C(=S)N/N=C/c2ccccc2Cl)c(=O)c2ccccc12,–,0.552% (active),-46.5% (active),–,5.82% (active),-65.4% (active),–,-26.3% (active),8.55% (active),52.1%
N/C(=N\c1nc2ccccc2s1)NC(=O)Nc1ccc(Cl)cc1Cl,–,-90.1% (active),–,-2.3% (active),-56.5% (active),-49.8% (active),-96.8% (active),-33.2% (active),–,-68.8% (active)
N/C(=N\c1nc2ccccc2s1)NC(=O)Nc1c(Cl)cccc1Cl,–,8.87% (active),27.9%,63.2%,22.4%,23.6%,24.7%,50.6%,–,27.7%
CC1=C(C(=O)OC(C)C)C(c2cccc(O)c2)NC(=S)N1 (configuration not stated),–,102%,103%,107%,98.8%,91.3%,–,103%,96.8%,105%
C#CCOc1ccc(/C=N/Nc2nc(-c3cc4cc(Br)ccc4oc3=O)cs2)cc1OC,–,36.1%,12.5%,74.2%,87.1%,57.5%,49.5%,78.2%,–,84.5%
Nc1cc2ccccc2c(=O)n1NC(=O)c1ccc(I)cc1,–,101%,–,100%,101%,93.2%,–,103%,95.6%,70%
O=C(COc1ccc(NC(=O)Nc2ccc(Cl)cc2)cc1)N/N=C/c1ccccc1,–,-87.4% (active),-86.2% (active),-72.9% (active),-94% (active),-87.5% (active),-97.5% (active),-84.9% (active),–,–

Compound,growth (HCT-15 colon),growth (HT29 colon),growth (U251 CNS),growth (PC-3 prostate),growth (SK-MEL-5 melanoma),growth (UACC-62 melanoma),growth (LOX IMVI melanoma),growth (SK-MEL-28 melanoma),growth (SNB-19 CNS),growth (SNB-75 CNS)
CN(C)CCCNC(=O)c1cc(NC(=O)c2cc(NC(=O)c3ccc(/C=C/c4ccccc4)cc3)cn2C)cn1C,–,2.73% (active),-14.9% (active),46.6%,40.3%,10.1%,-86.1% (active),60.2%,78%,–
COc1ccccc1C(=O)NN1C(=O)/C(=C/C2=Cc3ccccc3OC2)SC1=S,–,110%,101%,91.2%,104%,91.8%,94%,109%,97.6%,–
N#Cc1c(-c2cccnc2)cc(-c2ccc3ccccc3c2)[nH]c1=O,–,111%,77.7%,95.5%,78.2%,93.8%,–,104%,66.1%,14.4%
COc1cccc(COc2ccc(NC(=O)Nc3ccc(Cl)c(C(F)(F)F)c3)cc2)c1,–,43.5%,31.8%,16.3%,-77% (active),38%,–,69.6%,–,32.1%
Cc1ccc([C@H]2C(C(=O)c3ccc(Cl)cc3)C3(N[C@@H]2c2ccccc2)C(=O)Nc2ccccc23)cc1 (some centres not stated),–,17.8%,48.6%,2.35% (active),34.3%,13.4%,25.5%,32.8%,–,–
COc1ccc(Cc2nn(CC(=O)N/N=C/c3ccc(F)cc3)c(=O)c3c(C)noc23)cc1,–,74%,17.8%,35.9%,82.2%,44.4%,29.5%,35.9%,20.1%,-17.4% (active)
COc1ccc(C(=O)/C=C/c2cc3c(cc2Br)OCO3)cc1S(N)(=O)=O,–,0.446% (active),-95.1% (active),2.21% (active),–,39.2%,-85.5% (active),27.6%,6.32% (active),2.3% (active)
CCS(=O)(=O)N1CCCC(C(=O)Nc2nc3ccc(NC(=O)c4ccc(F)c(OC)c4F)cc3s2)C1 (configuration not stated),–,69.2%,65.9%,50.6%,-7.02% (active),58.2%,67.6%,78.6%,78.9%,62.5%
CCCCCCCCc1ccc(S(=O)(=O)Nc2ccc(CC)cc2C(=O)O)cc1,–,124%,92.9%,89.7%,80.3%,81.3%,99.9%,104%,–,106%
O=c1c2ccccc2nc(-c2ccccc2)n1/N=C/c1ccc2ccccc2c1,–,19.9%,31.2%,53.4%,38.5%,35.8%,–,61.7%,56.8%,–
COc1ccc(C(=O)/C=C/c2cccc(Cl)c2Cl)cc1S(N)(=O)=O,–,-6.28% (active),-96.3% (active),–,–,33%,-78.9% (active),-19.1% (active),6.23% (active),15.2%
O=C(COc1ccc(NC(=O)Nc2ccccc2)cc1)N=Nc1c(O)[nH]c2ccc([N+](=O)[O-])cc12,–,6.92% (active),–,2.22% (active),28.4%,16%,–,-43.9% (active),0.584% (active),7.51% (active)
COc1cc(C2CC(c3cc(OC)c(OC)c(OC)c3)=NN2C(C)=O)ccc1OCc1ccccc1 (configuration not stated),–,38%,44.3%,9.84% (active),9.77% (active),24%,–,42.1%,52.2%,49.3%
CCCSc1nc(Nc2ccc(S(N)(=O)=O)cc2)c(C#N)c(-c2ccc(Cl)cc2)n1,–,33.6%,-14.8% (active),64.3%,55.9%,31.1%,-96.3% (active),73.8%,28.2%,–
O=C(O)c1ccc(-c2ccc(/C=N/NC(=O)c3[nH]c4ccc(Br)cc4c3-c3ccccc3)o2)cc1,–,34.5%,–,–,-9.61% (active),18%,–,31.1%,13%,-8.96% (active)
CN1CCc2c(sc3ncnc(N/N=C/c4ccc(Cl)cc4Cl)c23)C1,–,-88.4% (active),2.63% (active),25.3%,-89.2% (active),-79.9% (active),–,-33.1% (active),26.8%,-50.4% (active)
NS(=O)(=O)c1ccc(NNC(=O)CCC(=O)c2ccccc2)cc1,–,104%,101%,97.6%,99.1%,99.9%,–,112%,98.3%,91.9%
COc1ccc(/C=C/c2nc3ccccc3c(=O)n2CC(=O)Nc2ccc(OC)cc2)cc1,–,72.9%,–,46.1%,92.3%,74.7%,64.8%,103%,51.9%,–
CCOc1ccc(-c2c(C#N)c(-c3ccc(Cl)cc3)nc3n[nH]c(-c4ccc(Cl)cc4)c23)cc1OC,–,34.2%,62.9%,28%,28.2%,68.5%,–,60.2%,77%,58.5%
COc1cc(C2CC(c3cc(OC)c(OC)c(OC)c3)=NN2c2ccccc2)ccc1OCc1ccc(C)cc1 (configuration not stated),–,85.7%,96.7%,92.9%,92.3%,78.8%,–,103%,91.7%,84.1%
CN(C)CCOc1ccc(C(=O)C2[C@H](c3ccc(Cl)cc3)[C@@H](c3ccccc3)NC23C(=O)Nc2ccc(Br)cc23)cc1 (some centres not stated),–,-85.7% (active),-93.2% (active),-3.48% (active),-16.1% (active),43.3%,-100% (active),37.6%,54.1%,–
COc1ccc(NC(=O)Cn2c3c(sc2=O)[C@H]2[C@@H](O)[C@@H](O)[C@H](O)[C@@H]2CS3)cc1,–,110%,99.7%,–,106%,99.8%,–,103%,106%,88.5%
CCCCSc1nc(NCCc2c[nH]c3ccccc23)c(C#N)c(-c2ccc(OC)cc2)n1,–,25.1%,55.2%,23.2%,46.2%,71.2%,37.7%,75.8%,–,65.4%
CCCCCCCS(=O)(=O)N1CCCC(C(=O)Nc2nc3ccc(NC(=O)c4ccc(F)c(OC)c4F)cc3s2)C1 (configuration not stated),–,60.2%,38.6%,40.3%,55%,52.6%,34%,74.2%,31.9%,–
COc1cccc(-c2nc(Nc3ccc(S(N)(=O)=O)cc3)c3ccccc3n2)c1,–,13.8%,40.3%,29.3%,25.6%,37.5%,24.8%,47.3%,50.4%,61.1%
